Our source for the composite z-score and z-score values is PubChem BioAssay.

Molecules are shown by their SMILES. Calls of active or inactive are those of the source. Unless noted, the rule behind the calls is not given here.

The subject of assay [1] is XIP peptide (Xip251-270) binding. As to the kind of experiment: XIP fragment 251-270 binding compounds – biochemical, small-molecule microarray, fluorescence 635/667 nm, 0.1 µg/mL protein, primary screen (AID 1182). As to conditions: fluorescent protein binding, 635 nm, higher = more signal, called active from +8 up or from −8 down.
A further assay has as its system XIP peptide (Xip251-270). The experiment in a line: compounds binding XIP fragment 251-270 – biochemical, small-molecule microarray, fluorescence 635/667 nm, 0.5 µg/mL protein, primary screen (AID 1183). The conditions noted are these: fluorescence 635 nm, higher = more signal.
Assay [2] is described as follows: blood-stage malaria parasite viability loss – strain 3D7, DAPI fluorescence, 100 nL, primary screen (AID 1184).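 Note: parasites grown inside human red blood cells in medium with human serum.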 The conditions noted are these: P. falciparum 3D7 growth, 3 d, higher = more signal.
In assay [3] the target is Homeobox protein Hox-A13 (Mus musculus) (UniProt Q62424). The experiment in a line: disruptors of Hoxa13 oligonucleotide interaction – biochemical, fluorescence polarization, labeled oligonucleotide, primary screen (AID 1185). As to conditions: Hoxa13:DNA binding, 15 min, higher = more signal, called active from +8 up or from −8 down.
The nature of assay [4]: blockers of DNA damage checkpoint Chk1 activation – imaging, HeLa, hydroxyurea, phospho-Chk1 antibody, percent positive cells, primary screen (AID 1186). The conditions noted are these: hydroxyurea-induced phospho-Chk1 immunofluorescence imaging, higher = more signal.
Assay [5] in a line: blockers of DNA damage checkpoint Chk1 activation – imaging, HeLa, hydroxyurea, phospho-Chk1 nuclear intensity, primary screen (AID 1187). The conditions noted are these: hydroxyurea-induced phospho-Chk1 immunofluorescence imaging, higher = more signal.

Chain of Homeobox protein Hox-A13 (Mus musculus) (Q62424 whole entry, looked up): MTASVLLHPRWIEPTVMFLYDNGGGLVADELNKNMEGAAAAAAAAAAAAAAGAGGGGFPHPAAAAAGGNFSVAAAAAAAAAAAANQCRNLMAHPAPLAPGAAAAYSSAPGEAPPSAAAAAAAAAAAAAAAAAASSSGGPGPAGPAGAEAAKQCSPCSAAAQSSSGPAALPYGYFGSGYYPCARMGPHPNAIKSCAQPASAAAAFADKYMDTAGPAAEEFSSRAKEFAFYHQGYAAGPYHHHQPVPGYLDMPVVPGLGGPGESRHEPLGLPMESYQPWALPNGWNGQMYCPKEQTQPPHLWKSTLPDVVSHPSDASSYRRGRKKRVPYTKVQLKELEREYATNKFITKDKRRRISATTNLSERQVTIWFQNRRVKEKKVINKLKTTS

As for `O=C1O[C@@H](c2ccccc2)[C@@H](c2ccccc2)N2[C@@H](c3ccccc3OCCO)[C@]3(C(=O)Nc4ccc(C#CC5=CCCCC5)cc43)[C@@H](C(=O)O)[C@H]12`, the composite z-score in assay [1] is 0.364 (inactive); with XIP peptide (Xip251-270) it was 0.305. For the same compound, the z-score in assay [2] was -0.662; in assay [3], -3.14 (inactive); in assay [4] it was -0.379 (inactive); in assay [5] it was -0.318 (inactive).
Regarding `COC(=O)[C@@]1(Cc2ccccc2)[C@H]2c3cc(C(=O)N4CCCC4)n(CCN4CNCC4=O)c3C[C@H]2CN1C(=O)c1ccccc1`, the results for the composite z-score (in assay [1]; with XIP peptide (Xip251-270)) were 1.12 (inactive) and -0.127, respectively. For the same compound, the z-score in assay [2] was -1.12; in assay [3], -5.22 (inactive); in assay [4], 0.421 (inactive); in assay [5], 0.912 (inactive).
As for `NC(=O)NCC#Cc1ccc2c(c1)[C@]1(C(=O)N2)[C@H](c2ccccc2OCCO)N2[C@H](c3ccccc3)[C@H](c3ccccc3)OC(=O)[C@H]2[C@@H]1C(=O)N1CCN(c2ncccn2)CC1`, the figures for the composite z-score (in assay [1]; in the assay with XIP peptide (Xip251-270)) were 0.233 (inactive) and 0.763, respectively. Further, the z-score in assay [2] was -2.34; in assay [3] it was 0.487 (inactive); in assay [4] it was 0.553 (inactive); in assay [5], 1.5 (inactive).
For `CCOC(=O)C[C@H]1[C@H](OC(=O)c2ccccc2-c2ccccc2)[C@@H](NC(=O)c2ccc(-c3ccccc3)cc2)c2cc(OCCCO)ccc2N1C(=O)Cc1ccc(OC)cc1`, the figures for the composite z-score (in assay [1]; in the assay on XIP peptide (Xip251-270)) were 0.617 (inactive) and 0.222, respectively. For the same compound, the z-score was 0.561 in assay [2], -2.32 (inactive) in assay [3], 0.663 (inactive) in assay [4] and 0.241 (inactive) in assay [5].
For `CC(C)CN1C(=O)[C@@]2(Cc3ccccc31)c1ccccc1C(=O)N(C1CCCCC1)[C@H]2c1ccc(CO)cc1`, the composite z-score is 1.15 (inactive) in assay [1] and -0.906 in the assay on XIP peptide (Xip251-270). In addition, the z-score in assay [2] is -1.38; in assay [3], -0.429 (inactive); in assay [4], -0.81 (inactive); in assay [5] it was -1.17 (inactive).
Regarding `COc1cc2c(cc1OC)CN(C(=O)[C@H]1[C@@H]3C(=O)O[C@@H](c4ccccc4)[C@@H](c4ccccc4)N3[C@@H](c3ccccc3OCCO)[C@]13C(=O)Nc1ccc(C#CC4(O)CCCCCC4)cc13)CC2`, the composite z-score in assay [1] was 1.62 (inactive); in the assay with XIP peptide (Xip251-270) it was 0.837. The z-score is -2.14 in assay [2], 1.74 (inactive) in assay [3], -0.0766 (inactive) in assay [4] and 0.196 (inactive) in assay [5].
For the compound `CN(C)C(=O)[C@@]1(Cc2ccccc2N=[N+]=[N-])N=C(c2ccc(OCCCO)cc2)O[C@H]1c1ccccc1CN=[N+]=[N-]`, the composite z-score in assay [1] was 0.0857 (inactive); in the assay with XIP peptide (Xip251-270), 0.896. Besides, the z-score is -2.25 in assay [2], -1.82 (inactive) in assay [3], -0.554 (inactive) in assay [4] and -0.339 (inactive) in assay [5].
With `COCCOC(=O)N1C(=O)[C@@]2(c3cc(C#CCNC(N)=O)ccc31)[C@H](c1ccc(OCCO)cc1)N1[C@H](c3ccccc3)[C@H](c3ccccc3)OC(=O)[C@H]1[C@@H]2C(=O)Nc1nc2ccccc2s1`, the composite z-score was 0.329 (inactive) in assay [1] and -0.444 in the assay on XIP peptide (Xip251-270). Moreover, the z-score in assay [2] was -1.08; in assay [3], 0.967 (inactive); in assay [4] it was 0.0818 (inactive); in assay [5] it was 0.238 (inactive).
As for `CC1CC/C=C\[C@H]2OC34C=CCN(Cn5nnc6ccccc65)C(=O)[C@H]3N(C(C)CO)C(=O)[C@@H]4C2C(=O)O1` (some centres not stated), the composite z-score in assay [1] is 0.205 (inactive); in the assay with XIP peptide (Xip251-270), 0.0783. For the same compound, the z-score in assay [2] is 0.189; in assay [3], -4.29 (inactive); in assay [4], -0.087 (inactive); in assay [5] it was -0.361 (inactive).
With `CCCC[C@H]1OB(O)C[C@H]2C1=C(COC)C[C@H]1C(=O)N(Cc3ccccc3)C(=O)[C@H]12`, the composite z-score in assay [1] is 0.2 (inactive); in the assay on XIP peptide (Xip251-270), 0.0845. The z-score in assay [2] was -0.386; in assay [3], -6.5 (inactive); in assay [4], -0.669 (inactive); in assay [5], -0.331 (inactive).
With `C=C(CCCC)/C(=C/C[C@@H](OC(=O)c1ccncc1)c1ccc(CO)o1)c1cnc2ccccc2c1`, the composite z-score in assay [1] is 0.518 (inactive); in the assay on XIP peptide (Xip251-270), 0.776. In addition, the z-score is -0.573 in assay [2], -4.65 (inactive) in assay [3], 0.222 (inactive) in assay [4] and -0.125 (inactive) in assay [5].
Take `C#CCNC(/C=C/c1ccccc1)CO` (configuration not stated): the composite z-score was -0.447 (inactive) in assay [1] and 0.0391 in the assay with XIP peptide (Xip251-270). Also, the z-score is -0.414 in assay [2], -1.21 (inactive) in assay [3], 0.0357 (inactive) in assay [4] and 0.237 (inactive) in assay [5].
Consider `CC(C)(C)OC(=O)CC[C@@]1(C(=O)NCc2ccccc2)N=C(c2ccc(OCCCO)cc2)O[C@@H]1c1ccccc1`, for which the results for the composite z-score (in assay [1]; in the assay with XIP peptide (Xip251-270)) were 1.59 (inactive) and 0.93, respectively. For the same compound, the z-score is -2.25 in assay [2], -5.51 (inactive) in assay [3], -1.17 (inactive) in assay [4] and -1.29 (inactive) in assay [5].
Take `C=C[C@H](OC)[C@@H](OC(=O)Nc1ccc(SC)cc1)c1ccc(O)c(F)c1`: the composite z-score in assay [1] was 2.52 (inactive); in the assay with XIP peptide (Xip251-270) it was 0.719. Further, the z-score in assay [2] was 0.188; in assay [3], -2.14 (inactive); in assay [4] it was -1.07 (inactive); in assay [5], -0.478 (inactive).
With `CCOC(=O)C1=CC[C@@H](c2ccccc2)N(S(=O)(=O)c2ccc(C)cc2)[C@H]1C`, the composite z-score was 0.214 (inactive) in assay [1] and 0.862 in the assay on XIP peptide (Xip251-270). Besides, the z-score was -1.5 in assay [2], -2.38 (inactive) in assay [3], -0.325 (inactive) in assay [4] and -0.586 (inactive) in assay [5].
`COC(=O)Cn1c(C(=O)N2CCCC2)cc2c1C[C@H]1CN(C(=O)c3ccccc3)[C@@](Cc3ccc(OC)cc3)(C(=O)OC)[C@@H]21`: the composite z-score in assay [1] was 0.516 (inactive); in the assay on XIP peptide (Xip251-270), 0.518. For the same compound, the z-score in assay [2] was -1.48; in assay [3] it was -3.21 (inactive); in assay [4] it was 0.847 (inactive); in assay [5] it was 0.487 (inactive).
With `COc1ccc([Si](C)(C)[C@@H]2[C@@H](CCO)O[C@]3(C(=O)N(Cc4ccccc4)c4ccccc43)[C@H]2C)cc1`, the composite z-score in assay [1] is 0.151 (inactive); in the assay on XIP peptide (Xip251-270) it was 0.283. The z-score in assay [2] is -1.96; in assay [3], 0.563 (inactive); in assay [4], -0.0106 (inactive); in assay [5], 0.402 (inactive).
